The other results are listed elsewhere or left out. Unmarked numbers belong to inactive results. Activity calls are given as the source filed them.
How the values were obtained:
[1] = molecular target: Inward rectifier potassium channel 2 (Mus musculus) (UniProt P35561); test: inhibition of Kir2.1 inward rectifier potassium flux – cell-based, FluxOR thallium flux, duplicate, confirmation (AID 2032;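 active means Primary-screen hit whose thallium flux fell at least 3 control SD below untreated wells in both duplicates, with normal baseline fluorescence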); settings: Kir2.1-expressing cells, FluxOR thallium flux fluorescence, at 10 µM; active compounds read low
Sequence of Inward rectifier potassium channel 2 (Mus musculus) (P35561 whole entry, looked up): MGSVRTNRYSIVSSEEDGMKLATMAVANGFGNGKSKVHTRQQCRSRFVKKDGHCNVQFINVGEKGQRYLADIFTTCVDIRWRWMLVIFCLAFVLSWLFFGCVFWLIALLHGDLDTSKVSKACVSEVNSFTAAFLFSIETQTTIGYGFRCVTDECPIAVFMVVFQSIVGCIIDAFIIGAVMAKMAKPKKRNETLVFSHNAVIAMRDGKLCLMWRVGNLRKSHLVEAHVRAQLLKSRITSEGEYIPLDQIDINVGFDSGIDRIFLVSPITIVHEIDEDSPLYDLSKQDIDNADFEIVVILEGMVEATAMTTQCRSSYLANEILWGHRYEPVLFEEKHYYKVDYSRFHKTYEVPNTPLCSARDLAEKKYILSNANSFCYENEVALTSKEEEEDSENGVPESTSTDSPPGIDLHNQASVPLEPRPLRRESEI

[2] = parental HEK293 cell activity, no Kir2.1 – FluxOR thallium flux, duplicate, single concentration, counter-screen for Kir2.1 inhibitor project, confirmation (AID 2105;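 active means dye signal at least 3 control SD above or below untreated wells in both duplicates, raw fluorescence within 3, either direction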;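 on FluxOR signal as % of negative control (100 = no effect): percent is based on the flux ratio of peak minus minimum fluorescence over baseline F0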); settings: parental HEK293 cells, FluxOR thallium flux fluorescence, at 10 µM; 0% = unstimulated blank wells
[3] = parental CHO-K1 cell activation, no KCNQ2 – FluxOR thallium flux, duplicate, counter-screen for KCNQ2 potentiator project, confirmation (AID 2282;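 active means signal rise of at least 3 SD above the untreated control mean, in both duplicate wells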;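 further: counter screen of KCNQ2 potentiator hits so any rise reflects channel-independent effects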); settings: parental CHO-K1 cells, FluxOR thallium flux fluorescence; at 10 µM; active compounds read high; zero = vehicle mean+3SD, 100% = vehicle-minus-blank window
[4] = molecular target: Potassium voltage-gated channel subfamily KQT member 1 (Homo sapiens) (UniProt P51787); test: KCNQ1 activation in stable CHO cells – cell-based, FluxOR thallium flux, selectivity assay for KCNQ2 potentiator project, confirmation (AID 2283;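 active means fluorescence ratio rise of at least 3 SD of vehicle wells above their mean, in both replicate wells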;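 further: 0% = vehicle mean plus 3 SD and 100% = vehicle minus unstimulated blank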); settings: FluxOR thallium flux fluorescence, at 10 µM, active compounds read high, beyond 3SD, as % of vehicle-control signal
Sequence of Potassium voltage-gated channel subfamily KQT member 1 (Homo sapiens) (P51787 whole entry, looked up): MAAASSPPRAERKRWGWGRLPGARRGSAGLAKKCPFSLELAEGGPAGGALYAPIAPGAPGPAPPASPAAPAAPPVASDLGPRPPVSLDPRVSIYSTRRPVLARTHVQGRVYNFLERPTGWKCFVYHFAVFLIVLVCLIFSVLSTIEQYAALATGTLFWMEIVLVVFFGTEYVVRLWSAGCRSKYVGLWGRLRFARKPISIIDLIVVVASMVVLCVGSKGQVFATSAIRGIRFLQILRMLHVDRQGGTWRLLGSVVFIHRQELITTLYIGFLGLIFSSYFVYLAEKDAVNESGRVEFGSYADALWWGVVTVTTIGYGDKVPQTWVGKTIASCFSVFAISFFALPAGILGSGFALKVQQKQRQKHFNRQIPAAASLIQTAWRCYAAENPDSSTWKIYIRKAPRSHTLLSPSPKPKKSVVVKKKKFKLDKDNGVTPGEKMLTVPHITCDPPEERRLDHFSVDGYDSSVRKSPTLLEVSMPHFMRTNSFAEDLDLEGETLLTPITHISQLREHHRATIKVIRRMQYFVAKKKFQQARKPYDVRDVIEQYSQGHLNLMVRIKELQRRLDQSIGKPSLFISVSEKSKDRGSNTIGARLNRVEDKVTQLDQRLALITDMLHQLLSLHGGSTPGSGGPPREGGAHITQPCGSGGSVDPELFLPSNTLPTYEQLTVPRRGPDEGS

[5] = molecular target: Potassium voltage-gated channel subfamily KQT member 2 (Rattus norvegicus) (UniProt O88943); test: KCNQ2 potassium channel activity enhancers – cell-based, CHO, FluxOR thallium flux, duplicate, confirmation (AID 2287;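 active means fluorescence ratio rising 3 SD or more over the vehicle control mean in both replicates, plus primary screen hit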;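 further: peak minus minimum thallium fluorescence divided by baseline after K/Tl stimulus; 0% = vehicle mean plus 3 SD and 100% = vehicle minus unstimulated blank difference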); settings: CHO-KCNQ2 cells, FluxOR thallium flux fluorescence; at 10 µM; active compounds read high
[6] = molecular target: Inward rectifier potassium channel 2 (Mus musculus) (UniProt P35561); test: PubChem AID 2345; settings: HEK293 Kir2.1, FluxOR thallium flux fluorescence; at 10 µM; active compounds read high;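 further: 0% = vehicle mean plus 3 SD and 100% = vehicle minus no-stimulus blank window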
[7] = molecular target: Potassium voltage-gated channel subfamily KQT member 2 (Rattus norvegicus) (UniProt O88943); test: W236L mutant KCNQ2 current enhancers – cell-based, rat KCNQ2 W236L, CHO, automated patch clamp, mechanism study for KCNQ2 potentiator project (AID 2558;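 active means current increase at least 3 SD of the untreated controls above them in both duplicate recordings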); settings: at 25 µM
[8] = molecular target: Voltage-gated inwardly rectifying potassium channel KCNH2 (Homo sapiens) (UniProt Q12809); test: hERG block by Kir2.1 inhibitor candidates – cell-based, thallium flux, counter-screen for Kir2.1 inhibitor project (AID 2236); settings: hERG-expressing cells, at 10 µM; active compounds read high;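 further: host cells are CHO cells stably expressing hERG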
Sequence of Voltage-gated inwardly rectifying potassium channel KCNH2 (Homo sapiens) (Q12809 whole entry, looked up): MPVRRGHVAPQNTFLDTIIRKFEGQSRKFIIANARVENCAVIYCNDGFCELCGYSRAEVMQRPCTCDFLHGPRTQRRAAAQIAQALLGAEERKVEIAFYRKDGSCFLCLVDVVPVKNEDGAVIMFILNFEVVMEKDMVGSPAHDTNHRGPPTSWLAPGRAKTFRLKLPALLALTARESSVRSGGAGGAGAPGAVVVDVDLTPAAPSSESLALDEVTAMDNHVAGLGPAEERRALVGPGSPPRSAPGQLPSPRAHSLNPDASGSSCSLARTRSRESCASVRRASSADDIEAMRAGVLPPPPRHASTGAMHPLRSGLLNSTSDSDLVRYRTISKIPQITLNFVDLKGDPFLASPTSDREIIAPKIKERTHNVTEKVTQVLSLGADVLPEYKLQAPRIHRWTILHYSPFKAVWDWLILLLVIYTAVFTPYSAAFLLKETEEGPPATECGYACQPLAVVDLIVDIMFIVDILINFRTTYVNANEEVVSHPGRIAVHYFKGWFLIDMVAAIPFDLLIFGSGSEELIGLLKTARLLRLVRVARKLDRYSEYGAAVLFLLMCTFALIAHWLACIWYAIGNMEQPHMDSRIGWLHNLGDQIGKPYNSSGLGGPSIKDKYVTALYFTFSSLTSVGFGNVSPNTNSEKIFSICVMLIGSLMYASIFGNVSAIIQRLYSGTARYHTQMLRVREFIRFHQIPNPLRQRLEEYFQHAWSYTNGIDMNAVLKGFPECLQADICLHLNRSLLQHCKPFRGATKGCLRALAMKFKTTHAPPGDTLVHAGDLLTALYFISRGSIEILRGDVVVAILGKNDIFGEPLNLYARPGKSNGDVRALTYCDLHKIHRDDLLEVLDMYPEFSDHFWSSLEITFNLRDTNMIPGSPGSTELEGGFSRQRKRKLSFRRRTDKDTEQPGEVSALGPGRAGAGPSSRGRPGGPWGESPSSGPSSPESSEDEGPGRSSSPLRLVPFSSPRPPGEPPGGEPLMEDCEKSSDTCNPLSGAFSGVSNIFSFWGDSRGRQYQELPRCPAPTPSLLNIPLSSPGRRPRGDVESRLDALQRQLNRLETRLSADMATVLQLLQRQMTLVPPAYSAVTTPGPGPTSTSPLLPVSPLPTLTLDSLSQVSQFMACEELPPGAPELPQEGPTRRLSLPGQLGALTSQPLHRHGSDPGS

[9] = molecular target: Potassium channel subfamily K member 9 (Homo sapiens) (UniProt Q9NPC2); test: human KCNK9 potassium channel blockers – cell-based, selectivity assay for Kir2.1 inhibitor project (AID 2329); settings: KCNK9-expressing cells, ion flux inhibition, at 10 µM; active compounds read high
[10] = molecular target: Inward rectifier potassium channel 2 (Mus musculus) (UniProt P35561); test: Kir2.1 potassium current inhibition – cell-based, secondary, automated electrophysiology, Kir2.1 inhibitor project (AID 463252); settings: Kir2.1 cells, automated patch-clamp current inhibition, at 25 µM; active compounds read high

Cc1ccc(-n2nc3c(c2NC(=O)CCC2CCCCC2)CS(=O)C3)cc1 (stereo not drawn)
outcome [1]: inactive | outcome [2]: inactive | activity increase over 3SD of controls [3]: 7.4% (active) | activation over 3SD threshold [4]: 30.1% (active) | potentiation, less the hit threshold [5]: 27.6% (active) | activity over 3SD threshold [6]: -35.2% | outcome [7]: inactive

C/C=C(/C)C(=O)OC1Cc2c(ccc3ccc(=O)oc23)OC1(C)C (stereo not drawn)
Tl flux remaining, % of negative control (active compounds read low) [1]: 63% (active) | outcome [2]: inactive | outcome [8]: inactive | outcome [9]: inactive | outcome [10]: inactive

O=C(/C=C/Sc1ncn[nH]1)c1ccc(Cl)cc1
outcome [1]: inactive | outcome [2]: inactive | activity increase over 3SD of controls [3]: -4% | activation over 3SD threshold [4]: 0.3% (active) | potentiation, less the hit threshold [5]: -17.8% | activity over 3SD threshold [6]: -56.5%

Cc1cc2cc3c(cc2nc1SCC(=O)Nc1c(C)cccc1C)CCC3
outcome [1]: inactive | outcome [2]: inactive | activity increase over 3SD of controls [3]: 20.3% (active) | activation over 3SD threshold [4]: 6.2% (active) | potentiation, less the hit threshold [5]: -22.8% | activity over 3SD threshold [6]: -19.1%

CC1(c2ccccc2Cl)NC(=O)N(CC(=O)NC(=O)NCc2ccco2)C1=O (stereo not drawn)
outcome [1]: inactive | outcome [2]: inactive | activity increase over 3SD of controls [3]: 15.2% (active) | activation over 3SD threshold [4]: -28.7% | potentiation, less the hit threshold [5]: -11.8% | activity over 3SD threshold [6]: -15.3%

Cc1cccc(NC(=O)c2nc(S(=O)(=O)Cc3ccccc3)ncc2Cl)c1
outcome [1]: inactive | outcome [2]: inactive | activity increase over 3SD of controls [3]: -15.5% | activation over 3SD threshold [4]: -22.3% | potentiation, less the hit threshold [5]: 4% (active) | activity over 3SD threshold [6]: -36% | outcome [7]: inactive

COc1cccc(CN(C)CC(O)COC(c2ccccc2)c2ccccc2C)c1 (stereo not drawn)
Tl flux remaining, % of negative control (active compounds read low) [1]: 66% (active) | outcome [2]: inactive

Clc1cccc(Cl)c1OCCOCCNCc1ccccc1
Tl flux remaining, % of negative control (active compounds read low) [1]: 33% (active) | outcome [2]: inactive | outcome [8]: inactive | outcome [9]: inactive | inhibition [10]: 69.6% (active)

CC(C)(c1ccccc1)c1ccc(OCCN2CCCC2)cc1
Tl flux remaining, % of negative control (active compounds read low) [1]: 44% (active) | outcome [2]: inactive

Cc1ccccc1C(=O)NCCN=C1NS(=O)(=O)c2ccccc21
outcome [1]: inactive | outcome [2]: inactive | outcome [8]: inactive | outcome [9]: inactive | outcome [10]: inactive

O=C(Nc1cccc(-c2cscn2)c1)C1CCN(Cc2ccsc2)CC1
Tl flux remaining, % of negative control (active compounds read low) [1]: 44% (active) | outcome [2]: inactive | inhibition [8]: 51% (active) | outcome [9]: inactive | inhibition [10]: 7.1% (active)

COc1ccc2c(c1)C=CC1(O2)N(CCO)c2ccccc2C1(C)C (stereo not drawn)
outcome [1]: inactive | FluxOR signal as % of negative control (100 = no effect) [2]: 53.5% (active)

From PubChem BioAssay
